Measured potencies and affinities stand elsewhere.

Data on 4 molecules can be found in ChEMBL document CHEMBL4513146, “CO-ADD screening of Karazin Kharkiv National University (Ukraine) compounds”.

One test concerns Klebsiella pneumoniae. Conditions: Concentration 32 ug.mL-1;; ASSAY_TEST Inhibition of Bacterial Growth; detection method Absorption (OD600); MEDIA CAMHB; plate type 384well; NBS; CORNING #3640; time 18 hr.
For another test, the system named is Candida albicans. The note with it: Concentration 32 ug.mL-1; ASSAY_TEST Inhibition of Fungal Growth; detection method Absorption (OD530).
The test system of another test is Cryptococcus neoformans. The note with it: Concentration 32 ug.mL-1; ASSAY_TEST Inhibition of Fungal Growth; detection method Resazurin; Absorption (OD600-OD570); plate type 384well; NBS; CORNING #3640. In general terms: Alamar Blue is a resazurin reagent that responds to reducing activity.

For `Cc1ccc(N(CC(=O)OC(C)(C)C)S(=O)(=O)c2ccc3nnc(C)n3c2)cc1`, the Inhibition in the test on Klebsiella pneumoniae is on record as 4.9%; in the test with Candida albicans it was 1.78%; in the test on Cryptococcus neoformans, -16.68%.

Turning to `COc1ccc(-n2ccn3c(=O)n(Cc4ccccc4Cl)nc3c2=O)cc1Cl`, the Inhibition in the test on Klebsiella pneumoniae came to 3.5%; with Candida albicans it was 1.04%; in the test on Cryptococcus neoformans it was 0.74%.

As for `Cc1ccccc1Oc1nc2ccccc2n2c(=O)n(CC(=O)NCc3ccc4c(c3)OCO4)nc12`, the Inhibition with Klebsiella pneumoniae was 17.68%; in the test with Candida albicans, 19.82%; in the test on Cryptococcus neoformans it was -16.39%.

With `COC(=O)c1ccccc1NC(=O)Cn1nc2c3cc(-c4ccc(Cl)cc4)nn3ccn2c1=O`, the Inhibition was 3.97% in the test with Klebsiella pneumoniae, 0.23% in the test on Candida albicans and -15.71% in the test on Cryptococcus neoformans.

For orientation: Inhibition means the drop in the measured response relative to a control, in per cent.
